Rows were chosen to be rich in hits. Some 2.2% of all compounds tested hit in one or more screens of this group.
Mito fusion act – inhibitors of mitochondrial division or activators of mitochondrial fusion; S. cerevisiae fusion-defective mutant growth rescue, CellTiterGlo 48 h; Potency, µM (titrated, usually from 46.1 µM), for the others: top-dose growth rescue (activation), most hits filed as activators; 320,000 tested, 0.23% active; AID 485298; also: % of control where 0% means no effect; nearly all actives have a fitted effect of over 45% in size
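Temperature-sensitive fusion-defective S. cerevisiae (e.g. fzo1-1, mgm1-5) were grown with compound in YPEG medium (3% ethanol, 3% glycerol) for 48 hours at 37C. Growth rescue was measured as viability by CellTiterGlo luminescence after 10 minutes at ambient.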
TDP43 rescue – inhibitors of TDP-43 toxicity in yeast | TDP-43 expressing yeast growth rescue, BacTiter-Glo, 24 h | Potency, µM (series often up to 46.1 µM), for the others: top-dose growth rescue (activation), usual class: activators | 410,000 tested, 1.8% active; also: % of control where 0% means no effect; nearly all actives have a fitted effect of over 50% in size
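Cell-based yeast growth screen: TDP-43 expression induced in galactose, inoculum OD600=0.02 after raffinose pregrowth to mid-log. Read-out BacTiter-Glo luminescence at 24 hr, 30 deg C; inhibition of toxicity seen as signal increase.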
aSyn rescue – alpha-synuclein toxicity inhibition in yeast; Yeast expressing alpha-synuclein, growth rescue, BacTiter-Glo, 24 h; Potency, µM (series often up to 46.1 µM), without a hit: top-dose growth rescue (activation), hits mostly activators; 370,000 tested, 0.14% active; AID 652106; also: % of control where 0% means no effect; nearly all actives have a fitted effect of over 65% in size
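Galactose-induced alpha-syn yeast (OD600=0.02, raffinose-pregrown) + pinned cpd, 24 hr, 30 deg C; growth by BacTiter-Glo luminescence. Growth restoration scores as activation.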
FUS yeast rescue – FUS proteinopathy suppression in yeast. S. cerevisiae FUS-expressing, growth rescue, OD600, 24 h. Potency, µM (highest dose often 76.6 µM), hits mostly activators. 390,000 tested, 0.24% active;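 also: plate controls were DMSO vehicle for no effect and reference control for full effect; nearly all actives have a fitted effect of over 55% in size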
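Compound concentration series was pinned onto galactose-induced FUS-expressing yeast seeded at OD 0.005. Plates sat 24hr at 30C; absorbance at 600 nm gave growth. DMSO served as background control.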
Abeta yeast res – restores growth of yeast expressing A-beta42 peptide; yeast expressing A-beta42, growth rescue, OD600, 48 h; response scale: 0% DMSO, 100% iron-clioquinol control; Potency, µM (series often up to 46.1 µM), hits mostly activators; 410,000 tested, 0.063% active; also: nearly all actives have a fitted effect of over 55% in size
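Growth rescue measured by 600 nm absorbance after 48 h yeast culture at 30 C with compound. Values normalized between DMSO and an equimolar ferric chloride plus clioquinol control.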
Starred values were filed as active, the others as inactive; ! = not active in a repeat. Calls follow the shape of the dose curve; as a rule, active = well fitted curve in the direction sought with a large enough effect; inconclusive = small, poorly fitted or top-dose-only effect, or another doubt; inactive = no such curve, though single readings can be large; an effect the other way counts as inactive or inconclusive. Potency is read from the fitted curve at half-maximal effect.

Screening O=C(c1cn(-c2ccccc2)nc1-c1ccc(F)cc1)N1CCOCC1 returned Mito fusion act 7%, TDP43 rescue 0%, aSyn rescue -1%, FUS yeast rescue inactive and Abeta yeast res inactive.
Screening CCOC(=O)CC[C@H]1CC[C@]2(CCCN(C(=O)c3ccco3)C2)O1 returned FUS yeast rescue inactive.
For Cc1cc(Nc2ccccc2Cl)nc(-c2ccccc2O)n1 the results were Mito fusion act 9%, TDP43 rescue inconclusive, aSyn rescue -5%, FUS yeast rescue inactive and Abeta yeast res inconclusive.
`COc1cccc(C(NC(C)=O)c2nc(-c3cccs3)cs2)c1` (stereo not given) gave TDP43 rescue inconclusive, aSyn rescue 6%, FUS yeast rescue inactive and Abeta yeast res inactive.
For C[C@@H]1CN([C@@H](C)CO)C(=O)Cc2cc(NC(=O)Nc3ccc(C(F)(F)F)cc3)ccc2O[C@@H]1CN(C)S(=O)(=O)c1ccc(Cl)cc1 the results were TDP43 rescue 4%, aSyn rescue 2%, FUS yeast rescue 18µM* and Abeta yeast res inactive.
COCCOC(=O)C1=C(C)NC(C)=C(C(=O)OC(C)C)C1c1cccc([N+](=O)[O-])c1 (stereo not given) was read as Mito fusion act 21µM*!, TDP43 rescue inconclusive, aSyn rescue 1%, FUS yeast rescue inactive and Abeta yeast res inactive.
`O=C(NCc1ccco1)c1ccc(Oc2ccccc2)cc1` gave Mito fusion act 2%, TDP43 rescue 20µM*, aSyn rescue 0%, FUS yeast rescue inactive and Abeta yeast res inactive.
For O=C(CNC(=O)c1ccccc1Cl)N/N=C/c1ccc2c(c1)OCO2 the results were Mito fusion act -5%, TDP43 rescue -2%, aSyn rescue -7%, FUS yeast rescue inactive and Abeta yeast res inactive.
Cc1nc2c(ccc3nc(NC(=O)Cc4cccc5ccccc45)sc32)s1 was read as Mito fusion act 11µM*, TDP43 rescue -6%, aSyn rescue inconclusive, FUS yeast rescue inactive and Abeta yeast res inactive.
Screening Cc1ccc(-n2c(SCC(=O)c3ccc(F)cc3)nnc2-c2cccnc2)cc1 returned FUS yeast rescue inactive.
CCOC(=O)[C@@]12CN(C(=O)OC(C)(C)C)CC=C1N(Cc1ccc(OC)cc1)C(=O)[C@H]2CC(=O)NCC12CC3CC(CC(C3)C1)C2 was read as FUS yeast rescue inactive.
Screening O=C(CN1C(=O)/C(=C\c2cccc(Br)c2)Oc2ccccc21)NCCCN1CCOCC1 returned Mito fusion act -40%, TDP43 rescue inconclusive, aSyn rescue 14%, FUS yeast rescue inactive and Abeta yeast res inactive.
`Cc1ccc(S(=O)(=O)NC23CC4CC(CC(C4)C2)C3)cc1` gave Mito fusion act inconclusive, TDP43 rescue inconclusive, aSyn rescue -3%, FUS yeast rescue inactive and Abeta yeast res inactive.
CCCCN(CC)C(=O)CSc1c2c(nc3ccc(Cl)cc13)CCCC2 was read as TDP43 rescue 22µM*, FUS yeast rescue inactive and Abeta yeast res inactive.
Screening C=C(C)CNC(=S)N/N=C/C1=CCC2CC1C2(C)C (stereo not given) returned Mito fusion act inconclusive, TDP43 rescue 18µM*, aSyn rescue -13% and Abeta yeast res inactive.
For Cc1ccccc1NC(=S)N(Cc1ccccn1)Cc1ccccc1Cl the results were Mito fusion act 2%, TDP43 rescue inconclusive, aSyn rescue 4%, FUS yeast rescue inactive and Abeta yeast res 13µM*.
`C(=N\n1cnnc1)/c1ccc(OCc2cccc3ccccc23)cc1` gave Mito fusion act 9%, TDP43 rescue 13µM*, aSyn rescue 16%, FUS yeast rescue inactive and Abeta yeast res inactive.
For Brc1ccsc1/C=N/Nc1ccccc1 the results were TDP43 rescue 10µM*, aSyn rescue -2%, FUS yeast rescue inactive and Abeta yeast res inactive.

From PubChem
